From the supplement of paper PMC8728848
The entries come from a sample that favours the strongest signals as a whole.

Experiments:
Assay in all cases: glycan array binding signal (z-score within array); higher = stronger binding
[1] = target: Fuc(a1-2)Gal(b1-4)[Fuc(a1-3)]GlcNAc; conditions: glycan notation: IUPAC condensed, linker removed
Summary of the method: (§1)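 Negative Z-scores can be read as non-binding. The Z-score is calculated within each array and then averaged across arrays of one protein sequence at different concentrations or buffers and across linkers. Arrays, 3228 in all, were curated from the Consortium for Functional Glycomics database and kept only where the protein sequence was available.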

[2] = target: Fuc(a1-2)[GalNAc(a1-3)]Gal(b1-3)GlcNAc; conditions: glycan notation: IUPAC condensed, linker removed; mutation: E321K
Summary of the method: as §1

[3] = target: Fuc(a1-2)[GalNAc(b1-3)]Gal; conditions: glycan notation: IUPAC condensed, linker removed; mutation: E321K
Summary of the method: as §1

Gal(a1-3)Gal = conditions: glycan notation: IUPAC condensed, linker removed; mutation: E321K
Summary of the method: as §1

Gal(a1-3)Gal(b1-4)GlcNAc = conditions: glycan notation: IUPAC condensed, linker removed; mutation: E321K
Summary of the method: as §1

[4] = target: Gal(b1-4)GalNAc(a1-3)[Fuc(a1-2)]Gal(b1-4)GlcNAc; conditions: glycan notation: IUPAC condensed, linker removed; mutation: E321K
Summary of the method: as §1

Gal(b1-4)Glc = conditions: glycan notation: IUPAC condensed, linker removed; mutation: E321K
Summary of the method: as §1

[5] = target: Gal(b1-4)GlcNAc(b1-3)Gal(b1-3)GlcNAc; conditions: glycan notation: IUPAC condensed, linker removed; mutation: E321K
Summary of the method: as §1

[6] = target: Gal(b1-4)GlcNAc(b1-3)GalNAc; conditions: glycan notation: IUPAC condensed, linker removed; mutation: E321K
Summary of the method: as §1

[7] = target: Gal(b1-4)GlcNAc(b1-6)[Gal(b1-3)]GalNAc; conditions: glycan notation: IUPAC condensed, linker removed; mutation: E321K
Summary of the method: as §1

Gal6S(b1-4)Glc6S = conditions: glycan notation: IUPAC condensed, linker removed; mutation: E321K
Summary of the method: as §1

[8] = target: GlcNAc(b1-3)[GlcNAc(b1-6)]GalNAc; conditions: glycan notation: IUPAC condensed, linker removed; mutation: E321K
Summary of the method: as §1

GlcNAc(b1-4)GlcNAc = conditions: glycan notation: IUPAC condensed, linker removed; mutation: E321K
Summary of the method: as §1

[9] = target: GlcNAc(b1-4)GlcNAc(b1-4)GlcNAc(b1-4)GlcNAc(b1-4)GlcNAc(b1-4)GlcNAc; conditions: glycan notation: IUPAC condensed, linker removed; mutation: E321K
Summary of the method: as §1

[10] = target: Man(a1-2)Man(a1-2)Man(a1-6)[Man(a1-3)]Man; conditions: glycan notation: IUPAC condensed, linker removed
Summary of the method: as §1

[11] = target: Neu5Ac(a2-3)Gal(b1-3)GalNAc6S; conditions: glycan notation: IUPAC condensed, linker removed; mutation: E321K
Summary of the method: as §1

[12] = target: Neu5Ac(a2-3)Gal(b1-4)GlcNAc(b1-3)Gal(b1-3)GlcNAc; conditions: glycan notation: IUPAC condensed, linker removed; mutation: E321K
Summary of the method: as §1

[13] = target: Neu5Ac(a2-3)Gal(b1-4)GlcNAc(b1-3)Gal(b1-4)[Fuc(a1-3)]GlcNAc; conditions: glycan notation: IUPAC condensed, linker removed; mutation: E321K
Summary of the method: as §1

[14] = target: Neu5Ac(a2-3)Gal6S(b1-4)GlcNAc; conditions: glycan notation: IUPAC condensed, linker removed; mutation: E321K
Summary of the method: as §1

[15] = target: Neu5Ac(a2-3)GalNAc(b1-4)GlcNAc; conditions: glycan notation: IUPAC condensed, linker removed; mutation: E321K
Summary of the method: as §1

[16] = target: Neu5Ac(a2-6)Gal(b1-4)GlcNAc(b1-2)Man(a1-3)[GlcNAc(b1-2)Man(b1-4)GlcNAc(b1-2)Man(a1-6)]Man(b1-4)GlcNAc(b1-4)GlcNAc; conditions: glycan notation: IUPAC condensed, linker removed; mutation: E321K
Summary of the method: as §1

[17] = target: Neu5Ac(a2-6)Gal(b1-4)GlcNAc(b1-3)Gal(b1-4)GlcNAc; conditions: glycan notation: IUPAC condensed, linker removed; mutation: E321K
Summary of the method: as §1

[18] = target: Neu5Ac(a2-8)Neu5Ac(a2-8)Neu5Ac; conditions: glycan notation: IUPAC condensed, linker removed; mutation: E321K
Summary of the method: as §1

[19] = target: Neu5Ac(a2-8)Neu5Ac(a2-8)Neu5Ac(a2-3)Gal(b1-4)Glc; conditions: glycan notation: IUPAC condensed, linker removed; mutation: E321K
Summary of the method: as §1

Neu5Ac(b2-6)GalNAc = conditions: glycan notation: IUPAC condensed, linker removed; mutation: E321K
Summary of the method: as §1

[20] = target: Fuc(a1-2)Gal(b1-4)[Fuc(a1-3)]GalNAc(b1-3)Gal(b1-4)[Fuc(a1-3)]GlcNAc; conditions: glycan notation: IUPAC condensed, linker removed
Summary of the method: as §1

Gal(a1-3)Gal(b1-3)Glc = conditions: glycan notation: IUPAC condensed, linker removed
Summary of the method: as §1

[21] = target: Gal(b1-3)[Neu5Ac(a2-6)]GalNAc; conditions: glycan notation: IUPAC condensed, linker removed
Summary of the method: as §1

[22] = target: Gal(b1-4)GlcNAc(b1-3)Gal(b1-4)Glc; conditions: glycan notation: IUPAC condensed, linker removed
Summary of the method: as §1

Gal4S(b1-4)GlcNAc = conditions: glycan notation: IUPAC condensed, linker removed
Summary of the method: as §1

Glc(a1-4)Glc = conditions: glycan notation: IUPAC condensed, linker removed
Summary of the method: as §1

[23] = target: GlcNAc(b1-3)Gal(b1-4)GlcNAc(b1-3)Gal(b1-4)GlcNAc; conditions: glycan notation: IUPAC condensed, linker removed
Summary of the method: as §1

[24] = target: GlcNAc(b1-3)[GlcNAc(b1-6)]GlcNAc; conditions: glycan notation: IUPAC condensed, linker removed
Summary of the method: as §1

Man(a1-2)Man(a1-3)Man = conditions: glycan notation: IUPAC condensed, linker removed
Summary of the method: as §1

[25] = target: Neu5Ac(a2-3)Gal(b1-3)[Fuc(a1-4)]GlcNAc(b1-3)Gal(b1-4)[Fuc(a1-3)]GlcNAc; conditions: glycan notation: IUPAC condensed, linker removed
Summary of the method: as §1

[26] = target: Neu5Ac(a2-3)Gal(b1-4)GlcNAc6S; conditions: glycan notation: IUPAC condensed, linker removed
Summary of the method: as §1

[27] = target: Neu5Ac(a2-3)Gal(b1-4)[Fuc(a1-3)]GlcNAc(b1-3)Gal(b1-4)[Fuc(a1-3)]GlcNAc(b1-3)Gal(b1-4)[Fuc(a1-3)]GlcNAc; conditions: glycan notation: IUPAC condensed, linker removed
Summary of the method: as §1

Neu5Ac(a2-6)GalNAc = conditions: glycan notation: IUPAC condensed, linker removed
Summary of the method: as §1

[28] = target: Neu5Ac9Ac(a2-6)Gal(b1-4)GlcNAc; conditions: glycan notation: IUPAC condensed, linker removed
Summary of the method: as §1

B1: Surfactant Protein D (Human); Neck + Carbohydrate Recognition Domain (NCRD) (Homo sapiens) (protein)
chain: MLLFLLSALVLLTQPLGYLEAEMKTYSHRTMPSACTLVMCSSVESGLPGRDRDGREGPRGEKGDPGLPGAAGQAGMPGQAGPVGPKGDNGSVGEPGPKGDTGPSGPPGPPGVPGPAGREGALGKQGNIGPQGKPGPKGEAGPKGEVGAPGMQGSAGARGLAGPKGERGVPGERGVPGNTGAAGSAGAMGPQGSPGARGPPGLKGDKGIPGDKGAKGESGLPDVASLRQQVEALQGQVQHLQAAFSQYKKVELFPNGQSVGEKIFKTAQFVKPFTEAQLLCTQAGGQLASPRSAAENAALQQLVVAKNEAAFLSMTDSKTEGKFTYPTGESLVYSNWAPGKPNDDGGSEDCVEIFTNGKWNDRACGEKRLVVCEF
- glycan array binding signal (z-score) ([1]; mutation: E321K): -0.011
- glycan array binding signal (z-score) [2]: -0.437
- glycan array binding signal (z-score) [3]: -0.418
- glycan array binding signal (z-score) (Gal(a1-3)Gal): -0.277
- glycan array binding signal (z-score) (Gal(a1-3)Gal(b1-4)GlcNAc): 0.494
- glycan array binding signal (z-score) [4]: -0.87
- glycan array binding signal (z-score) (Gal(b1-4)Glc): -0.968
- glycan array binding signal (z-score) [5]: -0.871
- glycan array binding signal (z-score) [6]: -0.758
- glycan array binding signal (z-score) [7]: -0.831
- glycan array binding signal (z-score) (Gal6S(b1-4)Glc6S): 2.78
- glycan array binding signal (z-score) [8]: -0.62
- glycan array binding signal (z-score) (GlcNAc(b1-4)GlcNAc): 2.94
- glycan array binding signal (z-score) [9]: -0.106
- glycan array binding signal (z-score) ([10]; mutation: E321K): 0
- glycan array binding signal (z-score) [11]: 0.404
- glycan array binding signal (z-score) [12]: -0.578
- glycan array binding signal (z-score) [13]: 0.062
- glycan array binding signal (z-score) [14]: 0.549
- glycan array binding signal (z-score) [15]: 3.92
- glycan array binding signal (z-score) [16]: 5.34
- glycan array binding signal (z-score) [17]: -0.587
- glycan array binding signal (z-score) [18]: -0.381
- glycan array binding signal (z-score) [19]: -0.475
- glycan array binding signal (z-score) (Neu5Ac(b2-6)GalNAc): 3.67

B2: 7WC (Trifolium repens) (protein)
chain: MGTITSYAVVFDAGSTGSRVHVYHFDQNLDLLHIGKDVEFYNKIQPGLSAYADNPEQAAKSLIPLLEQAENVVPEDFHSKTPIRLGATAGLRLLDGDASERILQAVRDMLNNKSTFNVQPDAVSIIDGTQEGSYLWVTINYVLGNLGKRFTNTVGVIDLGGGSVQMAYAVSKKTARNAPKVTDGEDPYIKKIVLKGKPYDLYVHSYLHFGREASRAEILKVTHGSASPCILAGFDGIYTYSGEEFKASAPTSGANFDKCKKIIQKALKLDYPCPYQNCTFGGIWNGGGGSGQKKLFAASSFFYLPQDVGMVDPNKSNLKLRPVDLENKAKIVCTLNVEDVKSAYPLLEKFNIVPYACMDLIYQYELLVDGFGLDPLQEITAGEKIEYQEALVDAAWALGNAVEAVLLLPKFERLMYFVVEHHHHHH
- glycan array binding signal (z-score) [20]: -0.347
- glycan array binding signal (z-score) [1]: -0.391
- glycan array binding signal (z-score) (Gal(a1-3)Gal(b1-3)Glc): -0.298
- glycan array binding signal (z-score) [21]: -0.464
- glycan array binding signal (z-score) [22]: -0.215
- glycan array binding signal (z-score) (Gal4S(b1-4)GlcNAc): -0.335
- glycan array binding signal (z-score) (Glc(a1-4)Glc): 2.65
- glycan array binding signal (z-score) [23]: -0.327
- glycan array binding signal (z-score) [24]: 0.685
- glycan array binding signal (z-score) [10]: 9.79
- glycan array binding signal (z-score) (Man(a1-2)Man(a1-3)Man): -0.261
- glycan array binding signal (z-score) [25]: 4.17
- glycan array binding signal (z-score) [26]: -0.474
- glycan array binding signal (z-score) [27]: 2.57
- glycan array binding signal (z-score) (Neu5Ac(a2-6)GalNAc): -0.153
- glycan array binding signal (z-score) [28]: -0.491
